Where “and” joins values, the source holds several entries; their conditions need not be identical. Identical values can stand only once. A number with no mark means an inactive call. Records with an inconclusive call do not appear. Calls of active or inactive are those of the source. Unless noted, calls come from the whole dose curve; as a rule, active = well fitted curve in the direction sought with a large enough effect in the repeat runs; inconclusive = weak or mixed curves; inactive = no such curve, though single readings can be large; an effect the other way counts as inactive or inconclusive.

Test [1] deals with Thyrotropin receptor (Homo sapiens) (UniProt P16473). Description: qHTS assay to identify small molecule agonists of the thyroid stimulating hormone receptor (TSHR) signaling pathway (AID 1224843; calls by dose curve; note: nearly all actives have a fitted effect of over 45% in size). In outline: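 Agonist-mode screen: TSHR HEK293 cells received test chemicals for half an hour at room temperature, then HTRF cAMP detection reagents for one hour prior to fluorescence measurement. Each chemical ran as a 15-concentration series, triplicated.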
On the technique in general: In qHTS, concentration-response curves come from the screen itself.

Test [2] in a line: qHTS assay to identify small molecule agonists of the hypoxia (HIF-1) signaling pathway - cell viability counter screen (AID 1224844; calls by dose curve; note: nearly all actives have a fitted effect of over 50% in size). In outline:
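Same wells as the HIF-1 reporter screen; ME-180 cells carrying HRE-bla, 17 hr treatment at 37C; CellTiter-Glo luminescence read after 30 min at room temperature.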

Test [3] can be described thus: qHTS assay to identify small molecule agonists of H2AX (AID 1224845; active = well fitted activation curve with a large enough effect in the signal ratio in the repeat runs, not every such curve was filed as active; the % refers to the signal ratio). In outline:
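Wild-type CHO-K1 cells, plated overnight, exposed 3hr at 37C to 15 concentrations (0.76% DMSO final). Lysed, then HTRF anti-pH2AX (S139) cryptate and anti-H2AX-d2 antibodies, 24 hr room temperature; 665/620 nm emission read.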

The nature of test [4]: qHTS assay to identify small molecule agonists of the hypoxia (HIF-1) signaling pathway (AID 1224846; active = well fitted activation curve with a large enough effect in the signal ratio in the repeat runs, not every such curve was filed as active; the % refers to the signal ratio). In outline: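 In ME-180 cells bearing an HRE-bla construct, 17 h treatment with DMSO-dissolved compounds at 37C was followed by CCF4-AM loading to quantify reporter induction.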
A short description of test [5]: qHTS assay to identify small molecule agonists of H2AX - cell viability counter screen (AID 1224847; calls by dose curve; note: nearly all actives have a fitted effect of over 30% in size; note: potency is the fitted concentration of half-maximal effect). In outline:
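CHO-K1 cells plated overnight at 37C, then exposed 3 h at 37C to compounds at 15 concentrations (0.76% DMSO final). Viability by CellTiter-Glo luminescence after 30 min at room temperature.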

Test [6] in a line: qHTS RealTime-Glo MT Cell Viability Assay in HepG2 cells - 24 hour (AID 1224867). Note: nearly all actives have a fitted effect of over 50% in size. In outline:
(§1)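 Cell number in HepG2 cultures estimated from NanoLuc luminescence generated by metabolic reduction of a prosubstrate by living cells. The homogeneous, nonlytic format allowed repeated reads at 0, 8, 16, 24, 32 and 40 h of compound exposure.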

The nature of test [7]: qHTS RealTime-Glo MT Cell Viability Assay in HEK293 cells - 32 hour (AID 1224868). Note: top concentration of the series differs between compounds; nearly all actives have a fitted effect of over 50% in size. In outline: (§2)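 Homogeneous bioluminescent viability format in HEK293 cells (600 cells/well). Following 5 h at 37 C/5% CO2, 23 nL compound was pintooled; the signal was measured repeatedly during 40 h incubation.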
The nature of test [8]: A CellTox Green Cytotoxicity Assay to monitor cytotoxicity in HEK293 cells - 0 hour (AID 1224869). Note: nearly all actives have a fitted effect of over 50% in size. In outline: (§3)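 Homogeneous no-lysis format: HEK293 cell suspension mixed with CellTox Green reagent, seeded, incubated 5 h at 37 C/5% CO2, then dosed by pintool with compound in DMSO.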
A short description of test [9]: qHTS RealTime-Glo MT Cell Viability Assay in HepG2 cells - 40 hour (AID 1224870). Note: nearly all actives have a fitted effect of over 50% in size. In outline:
(§4)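 HepG2 cells (600/well) mixed with RealTime-Glo MT reagent, settled 5 h at 37 C/5% CO2 before compound addition. Nonlytic NanoLuc luminescence from viable-cell prosubstrate reduction read repeatedly during 40 h treatment at 37 C.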

Test [10] can be described thus: A CellTox Green Cytotoxicity Assay to monitor cytotoxicity in HEK293 cells - 40 hour (AID 1224871). Note: nearly all actives have a fitted effect of over 45% in size. Note: potency is the fitted concentration of half-maximal effect. In outline: as §3
The nature of test [11]: qHTS RealTime-Glo MT Cell Viability Assay in HEK293 cells - 16 hour (AID 1224872). In outline:
as §2

Test [12] in a line: qHTS RealTime-Glo MT Cell Viability Assay in HepG2 cells - 8 hour (AID 1224873). Note: nearly all actives have a fitted effect of over 55% in size. In outline:
as §4

A short description of test [13]: qHTS RealTime-Glo MT Cell Viability Assay in HEK293 cells - 40 hour (AID 1224874). Note: nearly all actives have a fitted effect of over 50% in size. As to conditions: RealTime-Glo luminescence; max response: stronger effect = lower value. In outline:
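Measured as luminescence from the same continuously cultured HEK293 wells at successive time points (0, 8, 16, 24, 32, 40 h) after compound addition. Reagent present from seeding; dosing at 5 h; incubation 37 C.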

Test [14] in a line: A CellTox Green Cytotoxicity Assay to monitor cytotoxicity in HEK293 cells - 24 hour (AID 1224875). Note: nearly all actives have a fitted effect of over 45% in size. In outline: as §3
A short description of test [15]: A CellTox Green Cytotoxicity Assay to monitor cytotoxicity in HepG2 cells - 16 hour (AID 1224876). Note: nearly all actives have a fitted effect of over 45% in size. Note: potency is the fitted concentration of half-maximal effect. In outline:
(§5)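 Fluorescent DNA-binding dye, 600 HepG2 cells/well, 5 h preincubation then compound in DMSO; same plates read at 0–40 h, 37 C.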

Test [16] in a line: qHTS RealTime-Glo MT Cell Viability Assay in HepG2 cells - 32 hour (AID 1224877). Note: nearly all actives have a fitted effect of over 55% in size. In outline:
as §1

Test [17] is described as follows: A CellTox Green Cytotoxicity Assay to monitor cytotoxicity in HepG2 cells - 24 hour (AID 1224878). Note: nearly all actives have a fitted effect of over 45% in size. Note: potency is the fitted concentration of half-maximal effect. In outline:
as §5

A short description of test [18]: A CellTox Green Cytotoxicity Assay to monitor cytotoxicity in HepG2 cells - 40 hour (AID 1224879). Note: nearly all actives have a fitted effect of over 40% in size. In outline: as §5
Test [19] is described as follows: qHTS assay to identify small molecule agonists of the estrogen related receptor (ERR) signaling pathway from Tox21 library (AID 1224849; calls by dose curve; note: nearly all actives have a fitted effect of over 15% in size). The settings on record: ERR reporter cell line, ONE-Glo luciferase, 18 h; at 92.4 µM (top of the series) unless noted. In outline: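 Reporter cells (ERR, NTP source) treated with Tox21 10K compounds 18 h, 37 C. Readout: ONE-Glo luminescence, 30 min RT.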
% is set by controls: 0 for no effect and ±100 for the full control effect.

Thyrotropin receptor (Homo sapiens), sequence (P16473 whole entry, looked up): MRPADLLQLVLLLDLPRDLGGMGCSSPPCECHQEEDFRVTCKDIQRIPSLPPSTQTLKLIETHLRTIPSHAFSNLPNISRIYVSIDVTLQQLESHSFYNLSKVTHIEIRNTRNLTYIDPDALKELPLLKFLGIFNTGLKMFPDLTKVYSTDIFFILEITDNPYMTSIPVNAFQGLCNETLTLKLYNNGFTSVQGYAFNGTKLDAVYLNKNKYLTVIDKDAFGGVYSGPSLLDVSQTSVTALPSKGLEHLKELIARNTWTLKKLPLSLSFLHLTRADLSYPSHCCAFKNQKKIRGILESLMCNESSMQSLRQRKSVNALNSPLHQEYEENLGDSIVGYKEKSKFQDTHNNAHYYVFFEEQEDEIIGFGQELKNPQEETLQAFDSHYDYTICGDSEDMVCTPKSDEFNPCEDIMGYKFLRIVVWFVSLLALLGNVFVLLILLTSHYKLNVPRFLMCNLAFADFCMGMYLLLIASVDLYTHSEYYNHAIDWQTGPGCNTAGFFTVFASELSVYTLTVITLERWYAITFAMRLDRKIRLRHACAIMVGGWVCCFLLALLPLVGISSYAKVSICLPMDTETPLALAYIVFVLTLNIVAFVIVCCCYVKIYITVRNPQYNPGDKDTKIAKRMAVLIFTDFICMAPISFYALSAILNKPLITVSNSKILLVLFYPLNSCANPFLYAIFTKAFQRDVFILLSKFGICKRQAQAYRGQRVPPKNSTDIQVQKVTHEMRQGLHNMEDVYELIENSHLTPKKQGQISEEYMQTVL

As for `CC(C)(CCl)c1ccccc1`, the Potency entry in test [1], in test [2], in test [3], in test [5], in test [6] and in test [7] was “inactive” throughout. For the same compound, the Potency entry in [8], in [9], in [10], in [11], in test [12] and in test [14] was “inactive” in each case. Besides, the Potency entry in [15], in test [16], in [17] and in [18] was “inactive” each time. In addition, the call in [4] was inactive. For the same compound, in test [13], the max response was 4.77%.
On to `Cc1cc(O)c(C(C)C)cc1Cl`, for which the Potency result in test [1], in [2], in test [3], in test [6], in test [7] and in [9] was “inactive” throughout. Further, the Potency result in [11], in test [12] and in test [16] was “inactive” throughout. Besides, the compound was classed as inactive in test [4]. For the same compound, the Potency in test [5] is 89.8 µM (active); in test [10], 38.9 µM (active); in test [15], 24.5 µM (active); in test [17], 27.5 µM (active). The max response in test [13] was -23.1% and 3.73%.
In the case of `CCCOCCOCCO`, the Potency entry in test [1], in test [2], in test [3], in test [5], in test [6] and in [7] was “inactive” in each case. The Potency entry in test [8], in [9], in test [10], in test [11], in test [12] and in test [14] was “inactive” each time. For the same compound, the Potency entry in test [15], in test [16] and in [17] was “inactive” in each case. The outcome in test [4] was inactive. In [13], the max response is 2.29%.
Take `CO/N=C1\CN(c2nc3c(cc2F)c(=O)c(C(=O)O)cn3C2CC2)CC1CN` (stereo not drawn): the Potency result in test [1], in [2], in test [3], in test [5], in test [6] and in [7] was “inactive” throughout. Moreover, the Potency result in [8], in test [9], in test [10], in test [11], in test [12] and in [14] was “inactive” in each case. The Potency result in test [15], in test [16], in test [17] and in [18] was “inactive” throughout. For the same compound, the result in test [4] was inactive. In test [13], the max response was 8.45%.
For `C=CCOC(=O)/C=C\C(=O)OCC=C`, the Potency entry in test [1], in [2], in [3], in test [5], in test [6] and in test [8] was “inactive” throughout. Moreover, the Potency entry in [9], in test [10], in test [11], in [12], in [14] and in [15] was “inactive” throughout. Also, the Potency entry in test [16], in [17] and in test [18] was “inactive” in each case. Also, in test [4], the outcome was inactive.
On to `O=S(=O)(c1ccccc1)c1ccc(Cl)cc1`, for which the Potency entry in [1], in [2], in test [3], in [5], in test [6] and in test [8] was “inactive” each time. For the same compound, the Potency result in test [9], in test [10], in test [11], in [12], in [15] and in test [16] was “inactive” in each case. For the same compound, the Potency entry in test [17] and in test [18] was “inactive” throughout. Besides, the outcome in [4] was inactive. Also, in test [19], the activity change, positive = activation is -31.4%. Besides, in test [13], the max response was -0.98%.
In the case of `C=CC(=O)NCOCC(C)C`, the Potency result in [1], in test [2], in test [3], in [5], in test [6] and in test [7] was “inactive” in each case. The Potency entry in test [8], in test [9], in [10], in test [11], in test [14] and in test [15] was “inactive” each time. Also, the Potency entry in test [16], in test [17] and in [18] was “inactive” throughout. Also, the compound was classed as inactive in test [4]. Besides, in test [13], the max response is -14%.

These data come from PubChem BioAssay (Tox21).
